In all, about 310,000 compounds went through this assay and about 14,000 (4.5%) showed an effect of 50% or more. Effects have a minus sign here. This is one part of a sample in which strong results are shown more often than they occur.
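Also: peak tail current of the secondary pulse compared with the same well before compound.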

This assay deals with human ether-à-go-go-related gene (hERG) potassium channel (human, UniProt Q12809). The experiment in a line: primary screen, population patch clamp on CHO cells stably expressing hERG; higher = less effect of the substance.
human ether-à-go-go-related gene (hERG) potassium channel, sequence (Q12809 whole entry, looked up): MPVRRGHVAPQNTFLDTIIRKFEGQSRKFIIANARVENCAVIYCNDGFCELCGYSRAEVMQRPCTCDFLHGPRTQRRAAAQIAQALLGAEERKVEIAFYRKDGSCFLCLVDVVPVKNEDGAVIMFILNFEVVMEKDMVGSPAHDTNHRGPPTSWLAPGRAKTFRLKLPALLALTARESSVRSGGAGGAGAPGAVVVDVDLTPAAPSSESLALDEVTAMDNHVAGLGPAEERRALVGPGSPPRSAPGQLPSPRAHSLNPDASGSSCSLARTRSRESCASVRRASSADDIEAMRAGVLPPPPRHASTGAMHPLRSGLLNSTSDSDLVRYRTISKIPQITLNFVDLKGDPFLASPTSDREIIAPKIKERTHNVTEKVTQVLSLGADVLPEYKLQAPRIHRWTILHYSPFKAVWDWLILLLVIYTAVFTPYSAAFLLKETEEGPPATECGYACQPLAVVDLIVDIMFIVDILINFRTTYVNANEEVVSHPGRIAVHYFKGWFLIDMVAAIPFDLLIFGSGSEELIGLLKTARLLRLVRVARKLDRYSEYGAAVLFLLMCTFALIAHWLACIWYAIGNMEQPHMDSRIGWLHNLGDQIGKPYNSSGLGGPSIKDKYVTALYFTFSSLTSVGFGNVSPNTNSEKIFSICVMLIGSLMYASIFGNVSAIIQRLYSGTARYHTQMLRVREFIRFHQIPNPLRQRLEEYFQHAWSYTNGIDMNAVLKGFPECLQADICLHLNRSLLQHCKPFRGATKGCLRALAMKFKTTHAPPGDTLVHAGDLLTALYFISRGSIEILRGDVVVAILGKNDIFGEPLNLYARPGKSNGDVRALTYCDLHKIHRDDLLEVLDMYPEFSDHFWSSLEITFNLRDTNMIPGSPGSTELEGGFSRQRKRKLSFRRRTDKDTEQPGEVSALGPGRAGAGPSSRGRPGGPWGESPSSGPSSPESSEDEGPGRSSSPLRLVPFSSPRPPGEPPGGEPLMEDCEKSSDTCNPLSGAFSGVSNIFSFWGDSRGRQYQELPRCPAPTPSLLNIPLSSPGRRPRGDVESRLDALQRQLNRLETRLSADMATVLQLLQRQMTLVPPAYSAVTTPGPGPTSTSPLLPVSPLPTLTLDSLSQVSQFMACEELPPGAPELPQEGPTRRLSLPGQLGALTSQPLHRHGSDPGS
On to `CC(C)C[C@@H](CO)N1CCN(Cc2ccccc2)CCC1=O`, for which the “hERG current change (%, negative = inhibition) at 10uM” value is 6.02%.
On to `Cc1cccc(C(=O)NC2CCN(CC(=O)Nc3ccccc3Cl)CC2)c1`, for which the “hERG current change (%, negative = inhibition) at 10uM” value was -49%.
Regarding `Cc1ccc(NC(=O)CCS(=O)(=O)c2cc3c(cc2Cl)NC(=O)CO3)cc1`, the “hERG current change (%, negative = inhibition) at 10uM” value is given as -17.4%.
Take `COc1ccc(CN(C)C(C)C(=O)Nc2cccc3ccccc23)cc1` (stereo not shown): the “hERG current change (%, negative = inhibition) at 10uM” value amounted to -14.1%.
Take `O=C(NCc1ccccc1Cl)c1cccc(NC(=O)c2ccccc2)c1`: the “hERG current change (%, negative = inhibition) at 10uM” value is on record as -8.78%.
Consider `CCN1C(=O)S/C(=C/c2ccc(Oc3ccc([N+](=O)[O-])cn3)c(OC)c2)C1=O`, for which the “hERG current change (%, negative = inhibition) at 10uM” value was 9.24%.
Take `COc1ccc(CCNC(=O)CCCN2C(=O)c3ccccc3C2=O)cc1`: the “hERG current change (%, negative = inhibition) at 10uM” value was found to be 2.74%.
With `O=c1c(Cc2ccccc2)c(O)ccn1C1CCCCCCC1`, the “hERG current change (%, negative = inhibition) at 10uM” value is reported as 10.1%.
On to `CCOC(=O)C1=NN(c2ccccc2)C2=NC(C)=C(C(=O)OC)C(c3cccs3)N12` (stereo not shown), for which the “hERG current change (%, negative = inhibition) at 10uM” value was -5.66%.
As to `OCC1(Cc2ccc(F)cc2F)CCCN(CCCc2ccccc2)C1` (stereo not shown), the “hERG current change (%, negative = inhibition) at 10uM” value is listed as -82.9%.
Take `COc1ccc(-c2cc3ccccc3[nH]2)cc1`: the “hERG current change (%, negative = inhibition) at 10uM” value came out at 7.8%.
The value for `Cl.NC(=O)c1c(NC(=O)Cc2ccccc2)sc2c1CCN(Cc1ccccc1)C2` was 7.96%.
Then `CC(=O)[C@@]1(O)CC[C@H]2[C@@H]3CCC4=CC(=O)CC[C@]4(C)[C@H]3CC[C@@]21C`, with 1.7%.
On to `COc1cc2c(cc1OC)C(c1ccccc1)CC2=O` (stereo not shown), for which the “hERG current change (%, negative = inhibition) at 10uM” value is 7.03%.
On to `O=C(NCc1ccccn1)[C@H]1C[C@@H]1[C@H](NP(=O)(c1ccccc1)c1ccccc1)c1ccccc1`, for which the “hERG current change (%, negative = inhibition) at 10uM” value came to -9%.
Regarding `CCOc1ccccc1NC(=O)C1CCN(c2ccc(S(=O)(=O)N3CCCC3)cc2)CC1`, the “hERG current change (%, negative = inhibition) at 10uM” value is on record as -6.65%.
For the compound `COc1ccc(NC(C)=O)cc1NS(=O)(=O)c1ccc2c(c1)OCCO2`, the “hERG current change (%, negative = inhibition) at 10uM” value is reported as 21.4%.
On to `COc1ccc(-c2noc(CCC(=O)N3CCN(Cc4ccccc4)CC3)n2)cc1`, for which the “hERG current change (%, negative = inhibition) at 10uM” value is -32.8%.
As for `Cc1cc(F)ccc1S(=O)(=O)NCC(c1cccnc1)N1CCc2ccccc21` (stereo not shown), the “hERG current change (%, negative = inhibition) at 10uM” value was -1.61%.
As for `Cc1ccccc1C(=O)N1CCC(C(=O)NC(C)c2ccc(-n3ccnc3)cc2)CC1` (stereo not shown), the “hERG current change (%, negative = inhibition) at 10uM” value was -23%.
Take `CS(=O)(=O)c1ccccc1C(=O)N1CCN(Cc2ccccc2)CC1`: the “hERG current change (%, negative = inhibition) at 10uM” value is on record as 23.7%.
As for `O=C(O)C(=O)O.c1ccc(-c2ccccc2OCCCN2CCCCCC2)cc1`, the “hERG current change (%, negative = inhibition) at 10uM” value is recorded as -80.1%.
For `Cc1ccc(NC(=O)COC(=O)Cc2cccs2)cc1S(=O)(=O)N1CCOCC1`, the “hERG current change (%, negative = inhibition) at 10uM” value is recorded as -23.5%.
As to `COCCn1c(SCC(=O)Nc2ccccc2OC)nc2ccccc2c1=O`, the “hERG current change (%, negative = inhibition) at 10uM” value was -40.1%.
As for `O=C(NCc1nc2ccccc2[nH]1)C1=C[C@@H](c2ccccc2)C[C@@H](OCc2ccc(CO)cc2)O1`, the “hERG current change (%, negative = inhibition) at 10uM” value is -64.9%.
On to `CC(C)=CC(=O)OCC(=O)Nc1cc([N+](=O)[O-])ccc1F`, for which the “hERG current change (%, negative = inhibition) at 10uM” value stood at 0.461%.
As for `Cc1ccc(S(=O)(=O)CCC(=O)OCC(=O)c2c[nH]c3ccccc23)cc1`, the “hERG current change (%, negative = inhibition) at 10uM” value came to -8.93%.
Consider `COc1ccc(/C=C2\C(=O)c3ccccc3OC2c2ccccc2)cc1` (stereo not shown), for which the “hERG current change (%, negative = inhibition) at 10uM” value was 7.66%.
Regarding `Cc1cccc(C)c1NC(=O)CN(C)C(=O)c1cc(S(=O)(=O)N2CCOCC2)ccc1N1CCCC1`, the “hERG current change (%, negative = inhibition) at 10uM” value is listed as -3.99%.
Then `O=C(c1ccc2snnc2c1)N1CCSCC1`, with 4.21%; and `CCOC(=O)c1cc(CC)sc1NC(=O)Cc1ccccc1`, with 25.9%; and `CSc1ccccc1C(=O)NCC(c1ccco1)N(C)C` (stereo not shown), with 16.9%.
The value for `O=C(Cc1cn(-c2ccccc2)nc1-c1ccccc1)N1CCCCC1` was -18.3%.
The value for `O=[N+]([O-])c1cc(C(F)(F)F)ccc1NC1CCN(Cc2ccccc2)CC1` was -68%.
As for `O=C(Nc1ccccc1)C1=C[C@H](c2coc3ccccc3c2=O)C[C@H](OCCCCO)O1`, the “hERG current change (%, negative = inhibition) at 10uM” value was -70.3%.
Take `COc1cc(/C=C/C(=O)O)cc(S(=O)(=O)Nc2ccccc2Cl)c1OC`: the “hERG current change (%, negative = inhibition) at 10uM” value amounted to 18.8%.
In the case of `CC(c1nc2ccccc2n1Cc1ccccc1)N1CCCCC1` (stereo not shown), the “hERG current change (%, negative = inhibition) at 10uM” value was -65%.
The value for `CCN(C(=O)COC(=O)/C=C/c1ccco1)c1c(N)n(Cc2ccccc2)c(=O)[nH]c1=O` was -1.01%; that for `O=C(CSc1nnc(-c2cccnc2)n1Cc1ccco1)Nc1nc(-c2ccc(F)cc2)cs1` was -70.6%.
As to `Cc1cc(-c2ccc(C)c(S(=O)(=O)N3CCN(c4ccc(F)cc4)CC3)c2)on1`, the “hERG current change (%, negative = inhibition) at 10uM” value was -8.14%.
`O=C(Nc1ccc(C(F)(F)F)cc1)C1CCCN1S(=O)(=O)c1cccc2cccnc12` (stereo not shown): the “hERG current change (%, negative = inhibition) at 10uM” value is reported as -51.9%.
Then `N#Cc1nc(-c2ccco2)oc1NCCCN1CCOCC1`, with -54.9%; and `CCn1cc(CN2CCC(n3nccc3NC(=O)Cc3ccccc3)CC2)cn1`, with 7.27%.
Consider `CCN(CCCNC(=O)CN1C(=O)COc2ccccc21)c1cccc(C)c1`, for which the “hERG current change (%, negative = inhibition) at 10uM” value came out at -11.3%.
Turning to `CC1CN(CC(O)COc2ccc(C(=O)c3ccccc3)cc2)CC(C)O1` (stereo not shown), the “hERG current change (%, negative = inhibition) at 10uM” value is on record as -63.3%.
For the compound `CNC1=C([N+](=O)[O-])CC([N+](=O)[O-])=C(N2CCNCC2)N1C`, the “hERG current change (%, negative = inhibition) at 10uM” value amounted to 8.57%.
In the case of `COc1ccc(N(CC(=O)NC(C)c2ccccc2)S(=O)(=O)c2ccc(C)cc2)cc1` (stereo not shown), the “hERG current change (%, negative = inhibition) at 10uM” value was -22.1%.
Turning to `O=C(CN1CCN(S(=O)(=O)c2cccc(Cl)c2)CC1)N1CCCCC1`, the “hERG current change (%, negative = inhibition) at 10uM” value stood at -24.8%.
The value for `CCc1cc(=O)oc2cc(C)cc(OCc3nn[nH]n3)c12` was -5.99%.
Regarding `Cc1ccc(OCCSc2nnc(NC(=O)c3ccco3)s2)cc1`, the “hERG current change (%, negative = inhibition) at 10uM” value is -1.66%.
Then `COCCn1c(SCC(=O)Nc2cccc(OC)c2)nc2c(oc3ccccc32)c1=O`, with -42.2%; and `COc1ccc(CN2CCN(c3ccccn3)CC2)c(OC)c1`, with -75.9%.
The value for `CC(C)CNC(=S)N1CCC(Cc2ccccc2)CC1` was -40.1%.
For `Cn1cc(CN2CCC(N3CCNC(=O)CC3)CC2)c(-c2ccccc2F)n1`, the “hERG current change (%, negative = inhibition) at 10uM” value stood at 8.43%.
Then `COc1ccc(Cn2ccnc2)cc1[N+](=O)[O-]`, with -0.186%; and `CC1(C(=O)NCC2CCCO2)Oc2cccnc2NC1=O` (stereo not shown), with 5.86%.
The value for `COc1ccc(-c2cc(C(F)(F)F)c(C#N)c(SCC(=O)Nc3nc(C)co3)n2)cc1` was 1.46%; that for `CCN1C(C(=O)Nc2cc(C)on2)=C(O)c2ccccc2S1(=O)=O` was 24.7%; that for `Clc1ccc(C[n+]2cc(-c3ccccc3)n3c2CCC3)cc1.[Cl-]` was -33.5%.
`COc1ccc(OC)c(CN2CCN(S(=O)(=O)c3ccccc3)CC2)c1`: the “hERG current change (%, negative = inhibition) at 10uM” value is recorded as -79.2%.
Turning to `CN1CCc2nc(SCC(=O)Nc3cccc(F)c3)c(C#N)c(-c3cccs3)c2C1`, the “hERG current change (%, negative = inhibition) at 10uM” value is given as -62.3%.
`Cc1cc(C)n(CCn2nc(C)cc2C)n1`: the “hERG current change (%, negative = inhibition) at 10uM” value is 4.43%.
On to `Nc1ccc2nc(-c3ccccc3)sc2c1`, for which the “hERG current change (%, negative = inhibition) at 10uM” value is listed as 23.4%.
For the compound `O=C(O)CC1SC(=O)NC1=O` (stereo not shown), the “hERG current change (%, negative = inhibition) at 10uM” value is 4.76%.
Turning to `CC(C)(C)C(=O)NC(Nc1cccc2cccnc12)C(Cl)(Cl)Cl` (stereo not shown), the “hERG current change (%, negative = inhibition) at 10uM” value was found to be -1.6%.
In the case of `C=CCOCCN(CCOCC=C)C1=NS(=O)(=O)c2ccccc21`, the “hERG current change (%, negative = inhibition) at 10uM” value is 12.5%.
With `CCNc1nc(Oc2ccc(C(=O)OCC)cc2)nc(N2CCOCC2)n1`, the “hERG current change (%, negative = inhibition) at 10uM” value is on record as -6.59%.
With `Cc1cc(Nc2ccccc2Cl)c2ccccc2n1`, the “hERG current change (%, negative = inhibition) at 10uM” value was -64.2%.
With `COc1ccc(S(=O)(=O)N2c3ccccc3NC(=O)CC2C)cc1` (stereo not shown), the “hERG current change (%, negative = inhibition) at 10uM” value stood at 9.7%.
As to `COc1cc2nc(N(CCCN(C)C)C(=O)c3ccc(C(=O)c4ccccc4)cc3)sc2cc1OC.Cl`, the “hERG current change (%, negative = inhibition) at 10uM” value is recorded as -70.4%.
Consider `CCc1ccc(NC(=O)C(=O)NCC2CCCO2)cc1` (stereo not shown), for which the “hERG current change (%, negative = inhibition) at 10uM” value is 10%.
The value for `COC(=O)CC1c2cc(OC)c(OC)cc2CC(=O)c2cc(OC)c(OC)cc21` (stereo not shown) was 6.73%; that for `Cc1sc2c(c1C)C(c1cccs1)=NCC(=O)N2CC(=O)NCc1cccs1` was -56.2%.
As for `CCOc1ccc(CNCc2ccccc2Cl)cc1.Cl`, the “hERG current change (%, negative = inhibition) at 10uM” value is on record as -55.3%.
Then `Cc1cc(OC(C)C(=O)NCC2CCC(C(=O)O)CC2)c2c(C)cc(=O)oc2c1` (stereo not shown), with 24.5%.
Turning to `CCOC(=O)c1ccc(S(=O)(=O)N2CCN(C(C)=O)CC2)cc1`, the “hERG current change (%, negative = inhibition) at 10uM” value is on record as 0.122%.
Consider `O=C(c1ccccc1[N+](=O)[O-])N1CCCC(C(=O)N2CCCCCC2)C1` (stereo not shown), for which the “hERG current change (%, negative = inhibition) at 10uM” value was 10.6%.
Consider `CCOC(=O)Nc1ccc2c(c1)nc(CN1CCCCC1)n2C`, for which the “hERG current change (%, negative = inhibition) at 10uM” value is listed as -7.84%.
Regarding `O=P(Oc1ccccc1)(Oc1ccccc1)c1ccccc1`, the “hERG current change (%, negative = inhibition) at 10uM” value is -21.8%.
For the compound `CCCCCCCCCCOC(=O)Cn1c(COc2ccccc2C)[n+](C)c2ccccc21.[Cl-]`, the “hERG current change (%, negative = inhibition) at 10uM” value is -72.5%.
For the compound `COc1ccc(-c2cc3c(=O)n(CC(=O)NCCCc4ccccc4)ncn3n2)cc1`, the “hERG current change (%, negative = inhibition) at 10uM” value is reported as 7.35%.
For the compound `O=C(CNC(=O)C1COc2ccccc2O1)N/N=C/c1cc(Br)c(O)c(Br)c1` (stereo not shown), the “hERG current change (%, negative = inhibition) at 10uM” value is recorded as -7.99%.
As to `Cc1ccc(-n2c(SCC(=O)Nc3ccc(N4CCOCC4)cc3)nc3ccccc3c2=O)cc1`, the “hERG current change (%, negative = inhibition) at 10uM” value was 6.08%.
On to `COc1ccc(C2CC(c3cccs3)=NN2C(=O)CSC2=NCCS2)cc1` (stereo not shown), for which the “hERG current change (%, negative = inhibition) at 10uM” value was determined as -11%.
Then `CCCc1cc(=O)n2[nH]c(CCc3ccccc3)nc2n1`, with 14.1%.
